Screening results (PubChem)
Most compounds without a hit are left out; they make up all but 32% or so of the library.
CYP2C19 act: increases human CYP2C19 enzyme activity; recombinant CYP2C19, luciferin-H EGE luminescence; hits give high values; 0 = fully inhibited enzyme, 1 = untreated enzyme; activation factor at 5 µM; 96,000 tested, under 10 active; AID 1025;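 active = activation factor of at least 2 at 5 µM in the primary screen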;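 also: 0 = wells with 2.5 mM tranylcypromine and 1 = vehicle-only wells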
Target sequence (P33261 whole entry, looked up): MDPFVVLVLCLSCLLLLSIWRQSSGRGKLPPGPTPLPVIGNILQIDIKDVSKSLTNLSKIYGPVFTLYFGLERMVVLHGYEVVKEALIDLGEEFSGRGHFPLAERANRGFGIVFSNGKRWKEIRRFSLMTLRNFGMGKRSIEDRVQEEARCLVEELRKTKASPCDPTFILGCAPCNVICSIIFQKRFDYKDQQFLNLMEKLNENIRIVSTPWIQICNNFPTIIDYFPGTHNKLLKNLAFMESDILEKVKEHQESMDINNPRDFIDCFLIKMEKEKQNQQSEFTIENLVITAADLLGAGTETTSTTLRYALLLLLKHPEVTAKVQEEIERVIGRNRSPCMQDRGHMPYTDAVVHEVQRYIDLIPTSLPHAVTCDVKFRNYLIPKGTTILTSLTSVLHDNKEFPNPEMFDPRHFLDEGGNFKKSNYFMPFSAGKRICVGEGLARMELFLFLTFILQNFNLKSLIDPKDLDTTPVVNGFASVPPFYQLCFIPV
CYP2C19 inh: human CYP2C19 inhibition | CYP2C19 Supersomes, luciferin-H EGE luminescence, 30 min | actives 21% (n = 96,000) | P33261 | inhibition, % at 5 µM;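 active = CYP2C19 inhibition above a set limit at 5 µM in the primary screen, cut at about 50% in these data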;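 also: plate controls were negative control wells for no effect and 2.5 mM tranylcypromine positive control for full effect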
PostGolgi yeast: growth inhibition of a yeast mutant, post-Golgi transport screen | post-Golgi transport phenotypic cell assay | inhibition, % at 10 µM | actives 0.9% (n = 98,000) | AID 739;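 also: yeast cells grown in 1536-well plates; yeast grown about 18 h at 30C before absorbance read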
CYP2C9 inhib: human CYP2C9 inhibition | P11712 | CYP2C9 Supersomes, luciferin-H conversion, luminescence | inhibition, % at 5 µM | actives 20% (n = 96,000) | AID 777;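 active = blocking of liver enzyme CYP2C9 beyond about 50% at 5 µM, limit read from the data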
CYP2C9 act: CYP2C9 (human) activation. recombinant CYP2C9, luciferin-H conversion, luminescence; hits give high values; factor 1 = untreated enzyme, 0 = blocked. P11712. actives 1.4% (n = 96,000). AID 1024. activation factor at 5 µM;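 active = activation factor of 2 or more for CYP2C9 at a 5 µM dose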;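 also: 0 = sulfaphenazole-blocked wells and 1 = vehicle-only wells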
PostGolgi ctrl: yeast control strain growth, post-Golgi counter-screen; actives 5% (n = 98,000); inhibition, % at 10 µM; AID 738; efflux-deficient yeast background strain, growth absorbance A615, 16 h
An asterisk follows results filed as active; x = not tested or not shown. Rule as the data show it, unless noted: active = inhibition above about 30%; inactive = the rest.

SMILES	CYP2C19 act	CYP2C19 inh	PostGolgi yeast	CYP2C9 inhib	CYP2C9 act	PostGolgi ctrl
COc1ccc(CCNS(=O)(=O)c2ccc3c(c2)CCN3C(=O)C2CC2)cc1OC	0.6	45.0	3.5	66.4*	0.3	10.8
CCOC(=O)C1=C(Nc2ccc(C)cc2)CC(C)(O)C(C(=O)OCC)C1c1ccccc1 (stereo not given)	1	2.7	3.8	-6.9	1.1	4.5
CCOC(=O)c1cnc2ccc(C)cc2c1Sc1ccccc1	0.8	16.9	2.7	49.0	0.5	30.6*
COc1cc(NS(=O)(=O)c2ccc(NC(=O)/C(=C\c3ccccc3OC)NC(=O)c3ccccc3)cc2)nc(OC)n1	1	2.5	-4.0	2.3	1	24.3
COc1ccc2c(=O)c3c(=O)n(Cc4ccco4)c(C4CCCCC4)nc3oc2c1	0.5	53.4*	x	26.4	0.7	x
CC1=NC(Nc2nc(C)c3ccccc3n2)=NC(C)(C)C1	1	-1.7	2.0	2.6	1	1.2
c1ccc(-n2nc3c(ccc4cnnc43)[nH]2)cc1	0.7	32.2	4.7	60.2*	0.4	19.3
COCCNC(=O)CN(C(=O)CCC(=O)Nc1nccs1)c1ccccc1OC	0.9	10.8	-1.1	33.6	0.7	4.0
N#Cc1nc(COc2ccc(Cl)cc2)oc1N1CCN(Cc2ccccc2)CC1	0.6	39.6	0.3	53.2*	0.5	25.0
Cc1cccc2cc(COC(=O)C3CCCO3)c(=O)[nH]c12 (stereo not given)	1.1	-10.6	-2.0	-5.9	1.1	-1.7
CCC(=O)c1cc2c(cc1NC(=O)c1ccc(C)cc1)OCCO2	1	-0.8	-3.5	22.8	0.8	6.8
Cc1ccc(C(C(=O)NC2CCCC2)N(C(=O)c2csnn2)C2CCCC2)o1 (stereo not given)	0.4	64.0*	7.6	20.5	0.8	12.1
Cc1cc(C)c(S(=O)(=O)N2CCCCC2)c(C)c1-n1ncnn1	0.3	69.3*	-5.1	-109.8	2.1*	7.5
Cc1cc(C)n(-c2ccc(C(=O)Nc3ccccc3N3CCOCC3)cc2)n1	0.9	12.5	7.8	18.6	0.8	-7.0
CN(C1CCCCC1)S(=O)(=O)c1ccc(-n2cnnn2)cc1	0	99.7*	2.0	25.4	0.7	3.5
CCCCCn1c(SCCCC)nc2c1c(=O)[nH]c(=O)n2C	0.9	13.0	-7.8	32.4	0.7	32.9*
CCOc1ccc(S(=O)(=O)NCCCN2CCOCC2)c2ccccc12	0.4	60.4*	6.6	-55.7	1.6	5.8
O=C(c1cc(C2CC2)on1)N1CCN(c2ccc(F)cc2)CC1	0.2	83.4*	6.2	16.2	0.8	1.9
COC(=O)C(C)N(C(=O)c1ccc(C(=O)c2ccccc2)cc1)c1c(C)cccc1C (stereo not given)	0.1	94.2*	-16.0	98.0*	0	16.3
CC(C)C1=C2CCCCC2NC(=O)N1 (stereo not given)	1	0.3	0.5	-23.9	1.2	0.1
O=C(CSc1nnc(COc2ccccc2)n1Cc1ccco1)NCc1ccco1	0.4	58.1*	-0.6	78.2*	0.2	10.5
CCOC(=O)C1CCN(C(=O)CCNC(=O)Cn2ccc3ccccc3c2=O)CC1	1	4.9	3.3	-10.6	1.1	4.9
COc1cc(NC(=O)CCN2CCN(c3ccccc3F)CC2)cc(OC)c1	0.7	33.7	-0.8	62.9*	0.4	12.2
COc1ccc(/C=N/NC(=O)c2ccccc2Cl)cc1CSc1nc2ccccc2s1	0.5	51.2*	-1.7	81.5*	0.2	23.6
CC(C)OP(=O)(OC(C)C)C(NC(=O)c1ccc(Br)cc1)c1ccccc1 (stereo not given)	0.5	49.9	0.4	41.0	0.6	16.8
SMILES	CYP2C19 act	CYP2C19 inh	PostGolgi yeast	CYP2C9 inhib	CYP2C9 act	PostGolgi ctrl
COc1ccc(Cl)cc1N(CC(=O)Nc1cccc(SC)c1)S(C)(=O)=O	0.1	90.6*	-2.3	71.5*	0.3	11.6
O=C(NCC1COc2ccccc2O1)c1ccc(Cl)cc1 (stereo not given)	0.3	74.1*	58.0*	0.7	1	25.2
C=CCN(CCNP(=O)(OCC)OCC)CP(=O)(OCC)OCC	1	-1.9	-46.1	-2.9	1	7.0
COCCCN1C(=O)c2ccc(C(=O)O)cc2C1=O	1.1	-8.9	8.2	-1.5	1	10.0
COc1ccccc1N(CC(=O)NCC1CCCO1)C(=O)CNS(=O)(=O)c1ccc(C)cc1 (stereo not given)	1	-0.9	-0.3	3.5	1	29.6
O=C(NCc1cccs1)C(NS(=O)(=O)c1cccc2nsnc12)c1ccccc1 (stereo not given)	0.7	30.1	1.6	55.1*	0.4	-2.4
COc1ccccc1CN1C(=O)CCC1(C)C(=O)NC1CCCCCC1 (stereo not given)	0.5	47.3	-3.4	-13.7	1.1	21.2
CCCCN(Cc1ccco1)C(=O)c1cc2c(=O)[nH]c3ccc(C)cc3c2s1	0.5	50.3*	-0.4	72.2*	0.3	36.0*
C=CCN1C(=O)C2C(C(=O)NC)C3(C)C=CC2(O3)C1C(=O)NCc1ccc(OC)cc1 (stereo not given)	1	-0.4	-0.5	-8.6	1.1	4.5
CSc1nc2ccc(N3C(=O)C4CCCCC4C3=O)cc2s1 (stereo not given)	0.9	9.8	-3.8	15.1	0.8	9.2
COc1ccc(NC(=O)c2ccc(COc3ccccc3OC)o2)cc1OC	0.7	25.7	-2.0	20.0	0.8	-1.8
O=C1CS/C(=C\[N+](=O)[O-])N1c1ccccc1	0.9	6.3	3.2	5.6	0.9	1.9
CC12CC3CC(C)(C1)CC(C(=O)NC1=NCCS1)(C3)C2	0.4	57.6*	-1.6	-8.8	1.1	37.6*
CC1=CC(C)(C)Nc2ccc(OC(=O)CN3C(=O)CCC3=O)cc21	1.1	-5.5	0.9	-10.7	1.1	-1.8
COc1ccccc1NS(=O)(=O)c1cc([N+](=O)[O-])ccc1N/N=C/c1c(C)[nH]c2ccccc12	0.7	27.9	-7.5	32.4	0.7	24.3
COc1ccc(NC(=O)Cc2nc3ccccc3[nH]2)cc1	0.3	66.8*	0.3	25.5	0.7	12.2
O=C(Cn1nnc2ccccc21)C1CC1	1	-1.0	5.1	15.6	0.8	-0.3
CCCC(=O)Nc1ccc(C(=O)NNC(=O)c2ccco2)cc1	0.8	23.8	7.1	19.8	0.8	1.5
Cc1ccc(NS(=O)(=O)c2cc(C(=O)O)ccc2Cl)cc1	0.8	22.8	-1.5	28.6	0.7	2.8
COc1ccc(-c2nc(Cn3c(SCc4ccc(C)cc4)nc4ccncc43)c(C)o2)cc1OC	0.5	53.1*	-5.3	52.9*	0.5	7.6
COC(=O)c1ccc(C(=O)OC)c(NC(=O)CCC(=O)O)c1	1	-1.6	6.5	-32.9	1.3	8.9
CCOC(=O)C(C)On1c(-c2cccc(Cl)c2)nc2ccc([N+](=O)[O-])cc21 (stereo not given)	0.1	88.2*	0.2	88.8*	0.1	21.4
O=C(O)CCN1C(=O)c2ccccc2C1=O	1.1	-7.6	2.5	28.1	0.7	-1.6
CSc1cccc(NC(=O)CN(c2cc(C)ccc2C)S(C)(=O)=O)c1	0.2	84.8*	1.3	55.7*	0.4	4.7
O=C(NC1CC1)c1cc(Cl)ccc1[N+](=O)[O-]	1	0.9	-2.8	-3.8	1	12.9
COc1ccccc1NC(=O)CN1C(=O)C2(OCCCO2)c2ccccc21	0.2	80.5*	-5.0	70.4*	0.3	5.3
